The entries come from a sample that favours hits as a whole.
Pf Dd2 inh – blocks in vitro growth of P. falciparum Dd2; AID 1347417; P. falciparum Dd2 growth, SYBR Green, 72 h; 120,000 tested, 4.3% active; Potency, µM (top dose mostly 28.9 µM), usual class: inhibitors; active means well fitted inhibition curve with a large enough effect; further: nearly all actives have a fitted effect of over 65% in size
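Readout: SYBR Green fluorescence, 485 nm excitation, 535 nm emission, after ~16 h lysis at 37C. Before that, Dd2-infected red cells (2.5% hematocrit) grew 72 h with compound, 29 uM top final concentration.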
Numbers stand for hits; [ ] = dose if it differs, or a comment.

How did CCSCCNc1nc(COC)nc2c1cnn2C do in these assays?
Pf Dd2 inh: inactive

Results for Cc1c(Cl)cccc1-n1ncc(C(=O)N2CCC(C)CC2)c1C1CCN(C(=O)OC(C)(C)C)CC1 ?
Pf Dd2 inh: 11µM

How did Cc1ccc(-c2ccc3nnc(CNC(=O)c4cc(F)ccc4F)n3n2)cc1 do in these assays?
Pf Dd2 inh: inactive

Results for O=C1Nc2ccccc2C12CCN(Cc1ccsc1)CC2 ?
Pf Dd2 inh: inactive

How did O=C(c1ccccc1F)N1CCn2c(nn(-c3ccc(C(F)(F)F)cc3)c2=O)C1 do in these assays?
Pf Dd2 inh: inactive

How did O=c1oc2c(CN3CCOCC3)c(O)ccc2cc1-c1ccc(Cl)cc1 do in these assays?
Pf Dd2 inh: 7.1µM

What do the screens show for `O=C1Nc2ccccc2CC12CCCN(Cc1ccncc1)C2` (stereo not given)?
Pf Dd2 inh: inactive

Results for Cc1cccc(CNC(=O)c2ccc3c(c2)c(C)c(C)n3Cc2ccccc2)c1 ?
Pf Dd2 inh: inactive

What do the screens show for `COc1ccc(C2Cn3cnc(C(=O)N4CCC(C(=O)Nc5ccccc5OC)CC4)c3CO2)cc1` (stereo not given)?
Pf Dd2 inh: 10µM

What do the screens show for `CC(C)NC(=O)N1Cc2[nH]cnc2C[C@H]1c1nc(-c2ccccc2)no1`?
Pf Dd2 inh: inactive

Results for COc1ccc(CNC(=O)N2CCC(c3noc(-c4cccnc4)n3)C2)cc1 (stereo not given) ?
Pf Dd2 inh: inactive[5.79 µM]

What do the screens show for `C[S+](=O)([O-])c1ccc(-c2nc(C(=O)NCCc3ccc(Cl)cc3)n3ccncc23)cc1`?
Pf Dd2 inh: 8.91µM

How did COc1ccc(C(=O)N2CCC3(CC2)N=C(c2ccc(Cl)cc2)NO3)cc1OC do in these assays?
Pf Dd2 inh: inactive

How did CCn1cc(S(=O)(=O)N2CCCC(c3nc(-c4cnccn4)no3)CCNC(=O)CC2)cn1 (stereo not given) do in these assays?
Pf Dd2 inh: inactive

What do the screens show for `CC(C)c1ccc(CNC(=O)c2ccc3c(c2)N(C)C2CCCCN2C3=O)cc1` (stereo not given)?
Pf Dd2 inh: 2.2µM

How did Cc1ccccc1CN1Cc2nc(-c3cnn(C)c3)ccc2OCC1=O do in these assays?
Pf Dd2 inh: inactive

What do the screens show for `Cc1ccccc1CCC1CCCN(C(=O)CCc2cnccn2)C1` (stereo not given)?
Pf Dd2 inh: inactive

How did COc1cc(NC(=O)N2CCc3c(sc4c3CCCC4)C2c2ccccc2)cc(OC)c1OC (stereo not given) do in these assays?
Pf Dd2 inh: inactive

Results for Cc1ccc(CCNC(=O)c2ccc3c(c2)N(Cc2cccc(C)c2)C(=O)c2ccccc2S3(=O)=O)cc1 ?
Pf Dd2 inh: inactive

How did COc1ccccc1NC(=O)CN1CCC(O)(c2ccc(C)cn2)CC1 do in these assays?
Pf Dd2 inh: inactive

How did COc1ccc(NC(=O)C2=C(C)Nc3ncnn3C2c2ccccn2)cc1 (stereo not given) do in these assays?
Pf Dd2 inh: inactive

How did N#CCCN1CCN(C(=O)CCc2cc3ccccc3[nH]c2=O)CC1 do in these assays?
Pf Dd2 inh: inactive

What do the screens show for `COC(=O)[C@@H]1Cc2ncn(Cc3ccc(OC)cc3)c2CN1C(=O)c1cccs1`?
Pf Dd2 inh: inactive

How did COc1ccc(C)cc1NC(=O)C1CCN(C(=O)c2ncn3c2COC(c2ccc(F)cc2)C3)CC1 (stereo not given) do in these assays?
Pf Dd2 inh: inactive

Results for CC1CCN(S(=O)(=O)N2CCC(C(=O)N3CCCC3c3nc(C4CCOCC4)no3)CC2)CC1 (stereo not given) ?
Pf Dd2 inh: inactive

What do the screens show for `CN1CCN(S(=O)(=O)c2cccc(C(=O)N3C[C@@H]4CCN[C@@H]4C3)c2)CC1`?
Pf Dd2 inh: inactive

What do the screens show for `Cc1cc(C)c(NC(=O)Cn2c(=O)n(Cc3ccc(C(=O)NCc4ccc5c(c4)OCO5)cc3)c(=O)c3ccccc32)c(C)c1`?
Pf Dd2 inh: inactive

How did CN(C)C[C@@H]1CN(c2ncccn2)C[C@H]1NC(=O)c1cnccn1 do in these assays?
Pf Dd2 inh: inactive

Results for CCc1ccc(Nc2nc(-c3cc4cccc(OC)c4oc3=O)c(CC)s2)cc1 ?
Pf Dd2 inh: 11µM

Results for COc1cc(Nc2nc(-c3ccccc3)no2)cc(OC)c1OC ?
Pf Dd2 inh: inactive

How did Cc1cc(Cl)ccc1S(=O)(=O)NCCn1c(C)cnc1C1CCC1 do in these assays?
Pf Dd2 inh: 6.3µM

What do the screens show for `O=C(Cc1c[nH]c2ncc(-c3ccsc3)cc12)NCc1cccnc1`?
Pf Dd2 inh: inactive

What do the screens show for `CC(C)(C(=O)O)c1cnc(N2C[C@@H](CO)[C@H](CO)C2)nc1N1CCOCC1`?
Pf Dd2 inh: inactive

How did CSc1nc(NCCOC(C)=O)c(C#N)c(-c2ccc(C(C)(C)C)cc2)n1 do in these assays?
Pf Dd2 inh: 10µM

Results for Cc1nonc1CC(=O)N1CCC(O)(CN2CCOCC2)C(C)(C)C1 (stereo not given) ?
Pf Dd2 inh: inactive

What do the screens show for `Cc1nc2c(c(-c3ccc(O)cc3)n1)CN(Cc1ccccc1)CC2`?
Pf Dd2 inh: inactive

How did CCCOc1ccc(Nc2cc(C)nc(C)n2)cc1 do in these assays?
Pf Dd2 inh: inactive

High-throughput results deposited in PubChem BioAssay by National Center for Advancing Translational Sciences (NCATS).
